# PubChem BioAssay (Tox21)
# Unmarked numbers belong to inactive results. Calls of active or inactive are those of the source. Calls follow the shape of the full dose curve.
# Molecular target: Acetylcholinesterase (Homo sapiens) (UniProt P22303)
# Test: Acetylcholinesterase (AChE) small molecule antagonists: enzyme-based qHTS assay with human liver microsomes (AID 1347399); also: nearly all actives have a fitted effect of over 60% in size
# Conditions: Potency: qHTS inhibition; outcome: qHTS inhibition; series mostly up to 115 µM; activity change, negative = inhibition: at the top concentration
# Outline: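 Recombinant human AChE (50 mU/mL in the enzyme mix) and human liver microsomes (0.25 mg/mL final) were preincubated with compound and NADPH (0.25 mg/mL final) for 30 min at 37 C. Acetylthiocholine/DTNB was then added; thiocholine was read colorimetrically after 10 min at room temperature.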
# % is scaled to controls: 0 for no effect and ±100 for the full control effect.
# Sequence of Acetylcholinesterase (Homo sapiens) (P22303 whole entry, looked up): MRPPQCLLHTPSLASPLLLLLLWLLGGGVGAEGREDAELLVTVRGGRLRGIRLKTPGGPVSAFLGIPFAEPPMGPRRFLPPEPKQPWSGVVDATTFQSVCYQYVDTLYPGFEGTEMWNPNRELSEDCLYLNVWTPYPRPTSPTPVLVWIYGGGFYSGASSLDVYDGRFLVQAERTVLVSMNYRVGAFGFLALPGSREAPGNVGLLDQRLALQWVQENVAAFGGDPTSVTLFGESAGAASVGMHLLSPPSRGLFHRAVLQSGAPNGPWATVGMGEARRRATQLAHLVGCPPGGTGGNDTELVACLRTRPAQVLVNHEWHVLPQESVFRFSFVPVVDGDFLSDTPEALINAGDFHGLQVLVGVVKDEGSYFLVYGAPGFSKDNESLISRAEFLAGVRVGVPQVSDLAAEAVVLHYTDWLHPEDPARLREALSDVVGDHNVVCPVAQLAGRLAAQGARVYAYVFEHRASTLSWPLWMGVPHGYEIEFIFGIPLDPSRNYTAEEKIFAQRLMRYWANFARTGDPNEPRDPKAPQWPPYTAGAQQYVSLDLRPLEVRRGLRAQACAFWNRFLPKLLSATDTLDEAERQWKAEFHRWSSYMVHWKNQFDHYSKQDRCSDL
SMILES,Potency,"activity change, negative = inhibition"
CCCCC(CC)CO (stereo not given),inactive,
COc1ccc(OC)c(N=Nc2c(O)ccc3ccccc23)c1,,3.39%
CCCC(=O)OCCC(C)C,,-0.934%
O=C(NCCN1CCOCC1)c1ccc(Cl)cc1,,-0.124% [at 53 µM]
O=C(O)c1cc(Cl)cc(Cl)c1O,,0.153%
Cc1c(C(N)=O)cc([N+](=O)[O-])cc1[N+](=O)[O-],inactive,
CCCCNc1ccccc1,,-1.22%
Cc1ccc(C)c(C)c1,inactive,
CC1=C2[C@@H]([C@H](C)CC[C@H]2/C=C(\C)C(=O)O)[C@H](O)C1,,-2.57%
C/C=C/c1ccc(O)c(OC)c1,inactive,
Nc1ccn([C@H]2CS[C@@H](CO)O2)c(=O)n1,,-1.77%
CC1(C)Cc2cccc(N)c2O1,,-0.636%
Cc1ncc([N+](=O)[O-])n1C,inactive,
COC(=O)CCCCC(=O)OC,inactive,
Cc1ccccc1S(=O)(=O)O,,0.458%
CCCOCCOCCO,,-0.171%
OCCCCC(O)CO (stereo not given),,-2.64%
O=C(O)Cn1cnnn1,,-0.452% [at 53 µM]
CCCCCCCCN(C)C,,0.588%
O=C(O)c1cc(Br)c(O)c(Br)c1,,0.229%

SMILES,Potency,"activity change, negative = inhibition"
N#Cc1ccccc1C#N,,-2.17%
O=c1[nH]sc2cc(Cl)ccc12,,1.18% [at 53 µM]
CC[C@]1(O)C[C@H]2CN(CCc3c([nH]c4ccccc34)[C@@](C(=O)OC)(c3cc4c(cc3OC)N(C=O)[C@H]3[C@@](O)(C(=O)OC)[C@H](OC(C)=O)[C@]5(CC)C=CCN6CC[C@]43[C@@H]65)C2)C1,,-0.153% [at 53 µM]
CC(=O)OCC(COC(C)=O)OC(C)=O,inactive,
C=C(C)C(=O)Nc1ccc(Cl)c(Cl)c1,inactive,
O=Cc1ccc(Cl)c(Cl)c1,,-1.72%
c1ccc2sc(SN3CCOCC3)nc2c1,,-12.2% [at 53 µM]
COc1cc(/C=C/C(N)=O)cc(OC)c1OC,,0.726% [at 53 µM]
CN(C)CCOC(C)(c1ccccc1)c1ccccn1 (stereo not given),inactive,
CC(=O)NCCCS(=O)(=O)O,,0.0746% [at 53 µM]
CCCCCC/C(C=O)=C\c1ccccc1,inactive,
CC(O)C#CC(C)O (stereo not given),,-3.76%
CCN[C@H]1CN(CCCOC)S(=O)(=O)c2sc(S(N)(=O)=O)cc21,,-1.08% [at 53 µM]
Oc1ccc(O)c2c(O)cccc12,,3.27%
O=Cc1cccc([N+](=O)[O-])c1,,0.262%
CCCCC=O,,-0.548%
O=c1[nH]cnc2nc[nH]c12,,1.16% [at 53 µM]
O=C(O)CCCCCCCCCC(=O)O,,0.824%
CCC(=O)/C=C/C1C(C)=CCCC1(C)C (stereo not given),inactive,
CCCCOC(=O)[C@H](C)O,,1.45%
